Common to all, as to details: modulator concentration 10 µM
Assay [1] relates to RAW-Dual (murine macrophage reporter line). Kind of assay: NF-kB reporter (SEAP) activity fold change vs agonist alone; higher = enhanced NF-kB activity. The procedure, abridged:
(§1)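 RAW-Dual murine macrophage reporter cells were seeded at 50 000 per well in 384-well plates and pre-incubated 1 hour at 37 °C with compound pin-transferred to 10 μM final. After 1 hour, a PRR agonist was added and cells incubated overnight. Supernatant NF-κB (SEAP, QUANTI-Blue, 620 nm absorbance) and IRF (Lucia luciferase, QUANTI-Luc, luminescence) signals were divided by the mean agonist-only control on the same plate to give fold change. Two replicate plates were averaged, with errors by propagation.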

Assay [2] shares this test system. Kind of assay: IRF reporter (Lucia luciferase) activity fold change vs agonist alone; higher = enhanced IRF activity. The procedure, abridged: as §1
Assay [3] has the same test system. Briefly: viability score (confluency relative to resting cells, overnight) (fraction); higher = more viable, active = viable (0.7 or more). The essentials: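 In 384-well plates, RAW-Dual macrophages received compound at a final 10 μM overnight. Two confluency masks were then made with IncuCyte software from IncuCyte images of all imaged wells. The viability score is defined as confluency relative to resting cells. Passing the cutoff required both masks to lie above 70% of resting cells.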

Where [4] appears, read: agonist: CpG ODN 1826 0.5 ug/mL.

For 12 compounds, NF-kB reporter, IRF reporter and viability score results are on record in the supplement of paper PMC10646978.

± gives the standard deviation.

As for `CC(NC(=O)C(=O)Nc1ccc(F)cc1)c1ccccc1` (centres undefined), the NF-kB reporter in assay [1] (setting [4]) was 0.972 ± 0.074; in assay [1] (agonist: LPS 0.1 ug/mL), 0.984 ± 0.18; in assay [1] (agonist: MPLA […]), 0.939 ± 0.097. The IRF reporter turned out to be 0.987 ± 0.069 in assay [2] (agonist: 3'3'-cGAMP 10 ug/mL), 1.22 ± 0.21 in assay [2] (agonist: LPS 0.1 ug/mL) and 1.28 ± 0.2 in assay [2] (agonist: MPLA […]). Moreover, in assay [3], the viability score is 0.994 (active).

For `O=C(O)CCCCC1SCC2NC(=O)NC21` (centres undefined), the NF-kB reporter in assay [1] (setting [4]) is 0.935 ± 0.067; in assay [1] (agonist: LPS 0.1 ug/mL) it was 1.13 ± 0.078; in assay [1] (agonist: MPLA […]), 0.96 ± 0.078. In addition, the figures for the IRF reporter in assay [2] (agonist: 3'3'-cGAMP 10 ug/mL), in assay [2] (agonist: LPS 0.1 ug/mL) and in assay [2] (agonist: MPLA […]) were 0.953 ± 0.072, 1.18 ± 0.075 and 1.12 ± 0.25, respectively. The viability score in assay [3] was 0.997 (active).

On to `Clc1cccc(C=Cc2nn3c(Cc4ccccc4)nnc3s2)c1`, for which the NF-kB reporter in assay [1] (setting [4]) was determined as 0.885 ± 0.04; in assay [1] (agonist: LPS 0.1 ug/mL), 0.927 ± 0.092; in assay [1] (agonist: MPLA […]), 1.12 ± 0.06. Also, the IRF reporter in assay [2] (agonist: 3'3'-cGAMP 10 ug/mL) was determined as 0.86 ± 0.039; in assay [2] (agonist: LPS 0.1 ug/mL) it was 1.35 ± 0.24; in assay [2] (agonist: MPLA […]) it was 1.44 ± 0.43. In assay [3], the viability score was 0.987 (active).

Regarding `C(#Cc1ccc(C=Nc2nccs2)cc1)c1ccccc1`, the NF-kB reporter came to 0.714 ± 0.18 in assay [1] (setting [4]), 0.935 ± 0.17 in assay [1] (agonist: LPS 0.1 ug/mL) and 0.892 ± 0.1 in assay [1] (agonist: MPLA […]). For the same compound, the IRF reporter in assay [2] (agonist: 3'3'-cGAMP 10 ug/mL) came to 0.176 ± 0.029; in assay [2] (agonist: LPS 0.1 ug/mL), 1.09 ± 0.16; in assay [2] (agonist: MPLA […]), 1.15 ± 0.17. In addition, the viability score in assay [3] is 0.997 (active).

Take `COc1ccc(CCNc2nnc(Cc3ccc(Cl)cc3)c(=O)[nH]2)cc1OC`: the NF-kB reporter is 0.928 ± 0.068 in assay [1] (setting [4]), 1.1 ± 0.089 in assay [1] (agonist: LPS 0.1 ug/mL) and 0.877 ± 0.11 in assay [1] (agonist: MPLA […]). Also, the IRF reporter was determined as 0.977 ± 0.05 in assay [2] (agonist: 3'3'-cGAMP 10 ug/mL), 1.07 ± 0.065 in assay [2] (agonist: LPS 0.1 ug/mL) and 1.04 ± 0.08 in assay [2] (agonist: MPLA […]). Moreover, the viability score in assay [3] was 1.02 (active).

As for `O=c1[nH]c(NN=Cc2c3ccccc3cc3ccccc23)nc2ccccc12`, the NF-kB reporter was determined as 0.919 ± 0.085 in assay [1] (setting [4]), 1.03 ± 0.061 in assay [1] (agonist: LPS 0.1 ug/mL) and 0.971 ± 0.066 in assay [1] (agonist: MPLA […]). In addition, the IRF reporter in assay [2] (agonist: 3'3'-cGAMP 10 ug/mL) is 0.935 ± 0.048; in assay [2] (agonist: LPS 0.1 ug/mL), 1.82 ± 0.16; in assay [2] (agonist: MPLA […]), 1.23 ± 0.19. For the same compound, the viability score in assay [3] is 0.999 (active).

For the compound `CCc1ccc(NC(=O)CSc2nc3c([nH]c4ccccc43)c(=O)n2C)cc1`, the NF-kB reporter in assay [1] (setting [4]) came out at 0.809 ± 0.053; in assay [1] (agonist: LPS 0.1 ug/mL), 0.745 ± 0.06; in assay [1] (agonist: MPLA […]) it was 0.776 ± 0.061. Further, the IRF reporter in assay [2] (agonist: 3'3'-cGAMP 10 ug/mL) came out at 1 ± 0.08; in assay [2] (agonist: LPS 0.1 ug/mL) it was 1.13 ± 0.14; in assay [2] (agonist: MPLA […]), 1.07 ± 0.18. Besides, the viability score in assay [3] was 0.483 (inactive).

For `O=C(NCCOc1cccc2ccccc12)Nc1cc(F)c(F)cc1Cl`, the results for the NF-kB reporter in assay [1] (setting [4]), in assay [1] (agonist: LPS 0.1 ug/mL) and in assay [1] (agonist: MPLA […]) were 0.945 ± 0.11, 1.06 ± 0.14 and 0.854 ± 0.053, respectively. Besides, the results for the IRF reporter in assay [2] (agonist: 3'3'-cGAMP 10 ug/mL), in assay [2] (agonist: LPS 0.1 ug/mL) and in assay [2] (agonist: MPLA […]) were 0.886 ± 0.027, 1.14 ± 0.17 and 0.878 ± 0.24, respectively. Besides, the viability score in assay [3] is 1.01 (active).

As to `Cl.Clc1ccc2nsnc2c1NC1=NCCN1`, the NF-kB reporter worked out at 0.8 ± 0.14 in assay [1] (setting [4]), 0.932 ± 0.14 in assay [1] (agonist: LPS 0.1 ug/mL) and 0.993 ± 0.076 in assay [1] (agonist: MPLA […]). For the same compound, the IRF reporter in assay [2] (agonist: 3'3'-cGAMP 10 ug/mL) was found to be 0.791 ± 0.066; in assay [2] (agonist: LPS 0.1 ug/mL), 0.995 ± 0.17; in assay [2] (agonist: MPLA […]), 1.06 ± 0.23. Also, the viability score in assay [3] is 1 (active).

As for `CCCCc1c(C)nc(NN=C(C)c2cccc([N+](=O)[O-])c2)nc1O`, the NF-kB reporter came out at 0.954 ± 0.081 in assay [1] (setting [4]), 0.941 ± 0.092 in assay [1] (agonist: LPS 0.1 ug/mL) and 1.11 ± 0.1 in assay [1] (agonist: MPLA […]). The results for the IRF reporter in assay [2] (agonist: 3'3'-cGAMP 10 ug/mL), in assay [2] (agonist: LPS 0.1 ug/mL) and in assay [2] (agonist: MPLA […]) were 0.912 ± 0.032, 1.12 ± 0.15 and 1.18 ± 0.19, respectively. In addition, the viability score in assay [3] is 1.01 (active).

For `CCOC(=O)C1=C(COCCN)NC(C)=C(C(=O)OC)C1c1ccccc1Cl.O=S(=O)(O)c1ccccc1` (centres undefined), the NF-kB reporter was 0.921 ± 0.14 in assay [1] (setting [4]), 1.33 ± 0.18 in assay [1] (agonist: LPS 0.1 ug/mL) and 3.73 ± 0.3 in assay [1] (agonist: MPLA […]). The IRF reporter was found to be 0.449 ± 0.058 in assay [2] (agonist: 3'3'-cGAMP 10 ug/mL), 1.55 ± 0.2 in assay [2] (agonist: LPS 0.1 ug/mL) and 5.89 ± 1.2 in assay [2] (agonist: MPLA […]). Also, the viability score in assay [3] is 0.0981 (inactive).

For the compound `Cc1cc(C)c(NC(=O)C2C3CCC4C(CCC32)C4(Cl)Cl)c(C)c1` (centres undefined), the NF-kB reporter worked out at 1.01 ± 0.11 in assay [1] (setting [4]), 1.03 ± 0.079 in assay [1] (agonist: LPS 0.1 ug/mL) and 1.02 ± 0.062 in assay [1] (agonist: MPLA […]). In addition, the IRF reporter stood at 1.03 ± 0.027 in assay [2] (agonist: 3'3'-cGAMP 10 ug/mL), 1.61 ± 0.14 in assay [2] (agonist: LPS 0.1 ug/mL) and 1.1 ± 0.11 in assay [2] (agonist: MPLA […]). Moreover, the viability score in assay [3] is 1.01 (active).
